# Bioassay records (PubChem)
# In the library only some 5.4% were active in any assay of this set; here they are far more common.
# VACV Venus inh: vaccinia inhibition (Venus reporter). Vaccinia virus Venus reporter expression, fluorescence. Potency, µM (doses to about 36.5 µM), for the others: top-dose activity change, negative = inhibition, usual class: inhibitors. hit rate 0.46% among 330,000. AID 720580; calls by dose curve; tested in A549 cells; note: nearly all actives have a fitted effect of over 30% in size
# Sm TGR block: S. mansoni TGR enzyme inhibition; Q962Y6; purified TGR, DTNB reduction, TNB absorbance 405 nm; Potency, µM (titrated, usually from 114 µM), for the others: top-dose activity change, negative = inhibition, actives largely listed as inhibitors; hit rate 3% among 360,000; active = well fitted inhibition curve with a large enough effect; inconclusive = small, poorly fitted or top-dose-only effect; inactive = no such curve, though single readings can be large or run the other way; note: nearly all actives have a fitted effect of over 60% in size
#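 TGR 20 nM + NADPH 100 uM (dispensed conc.), cpd preinc 15 min RT; start with NADPH (500 uM addition) then DTNB (15 mM addition). Kinetic TNB absorbance, 405 nm filter. Four-parameter Hill fit across titration.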
# Lassa entry inh: Lassa virus entry inhibition. Lassa virus pseudotype entry inhibition, cell reporter. Potency, µM (highest dose often 37.9 µM), for the others: at the top dose activity change, negative = inhibition, actives largely listed as inhibitors. hit rate 1.2% among 300,000. AID 540256; calls by dose curve; tested in HEK293 cells; note: nearly all actives have a fitted effect of over 50% in size
# Marburg entry inh: blocks Marburg virus binding to or entry into cells; AID 540276; hit rate 1.8% among 300,000; Marburg virus pseudotyped entry inhibition, cell reporter; Potency, µM (doses to about 37.8 µM), inactives show at the top dose activity change, negative = inhibition, usual class: inhibitors; calls by dose curve; tested in HEK293 cells
# VACV mCherry inh: inhibitors of vaccinia virus infection (mCherry reporter signal); Potency, µM (highest dose often 36.5 µM), without a hit: at the top dose activity change, negative = inhibition, usual class: inhibitors; Vaccinia virus mCherry reporter infection, fluorescence; hit rate 0.63% among 310,000; calls by dose curve; tested in A549 cells; note: nearly all actives have a fitted effect of over 35% in size
# FMDV antiviral: antivirals against foot and mouth disease virus; FMDV antiviral cell-based qHTS; Potency, µM (top dose mostly 57.9 µM), inactives show top-dose activity change, negative = inhibition, most hits filed as inhibitors; hit rate 1.2% among 410,000; AID 1159524; calls by dose curve; tested in HEK293T cells; note: read-out not given here; nearly all actives have a fitted effect of over 45% in size
# * = called active by the depositor; i = inactive; ? = inconclusive; nt = no result given; [ ] = dose if it differs, or a comment. % is set by controls: 0 for no effect and ±100 for the full control effect; potency is the fitted concentration of half-maximal effect.
SMILES,VACV Venus inh,Sm TGR block,Lassa entry inh,Marburg entry inh,VACV mCherry inh,FMDV antiviral
CCC(C(=O)N1CCN(c2cc(Cl)ccc2C)CC1)n1nc(C)n2c(cc3occc32)c1=O (centres undefined),-24%,-1%,-21%[46.1 µM],?,-19%,?
O=C(O)c1cccc(N/N=C/c2cccs2)c1,-6%,-7%,5.8µM*,1.5µM*,-5%,2.2µM*
Cc1ccc2c(c1)c(=O)c1c3n2CCN(C(=O)CCl)C3CC1 (centres undefined),-4%,3.2µM*,1%,?,-12%,-14%
Cc1ccc(NC(=O)CSc2cn(CC(=O)N3CCOCC3)c3ccccc23)cc1Cl,-13%,4%,-3%[46.1 µM],nt,-14%,-20%
COc1cccc(C(=O)NCC2Cc3cccc(-c4ncccn4)c3O2)c1OC (centres undefined),-1%,nt,nt,nt,-11%,-11%
CCC(C)NC(=O)/C(=C/c1ccco1)c1ccccc1 (centres undefined),-9%,10µM*,21%,-25%,nt,-18%
O=[N+]([O-])c1ccc(-n2nnnc2-c2ccccc2)c([N+](=O)[O-])c1,?,18µM*,?,15µM*,?,32µM*
Cc1ccc(C(C)CCN2CCOc3ccc(CN4CCOCC4)cc3C2)o1 (centres undefined),-8%,nt,nt,nt,i,-8%
COc1ccc(C(CC(=O)NCc2ccccc2)N2Cc3ccccc3C2=O)cc1 (centres undefined),4%,5%,?,nt,-1%,20%
COc1ccccc1OCc1nnc(-c2ccccc2)o1,-15%,2%,22%[46.1 µM],21%[46.1 µM],-9%,23%
CCCN(Cc1cc2cc(OC)ccc2[nH]c1=O)C(=O)c1ccco1,-18%,40µM*,-4%,-6%,i,-18%
Cc1c(C(=O)Nc2ccc(C(=O)O)cc2)nnn1-c1ccccc1,-6%,5%,?,nt,1%,10µM*
O=C(CCl)Nc1cccc(Oc2cnccn2)c1,nt,11µM*,nt,nt,nt,?
Cc1ccc(Cl)cc1N1CCN(S(=O)(=O)c2ccc3c(c2)C(C(C)C)C(=O)N3)CC1 (centres undefined),-5%,2%,-21%[46.1 µM],nt,-13%,0%
CC1=C(C(=O)OCc2ccccc2)C(/C=C/c2ccccc2)NC(=S)N1 (centres undefined),?,1%,13µM*,?,-21%,?
Cc1ccc(N2C(=O)NC(=O)/C(=C\c3cc(C)n(-c4sc5c(c4C#N)CCCC5)c3C)C2=O)cc1,-15%,4%,?,2.5µM*,-15%,?
COc1ccc(NC(=S)NC(=O)c2cccnc2)cc1,-7%,22µM*,23%[46.1 µM],22%[46.1 µM],i,26%
Cc1cc(C)cc(NC(=O)C2C3C=CC(O3)C2C(=O)O)c1 (centres undefined),-3%,-34%,-6%[46.1 µM],14%[46.1 µM],-22%,28%
Cc1ccc(NC(=O)CN2C(=O)CSc3ccc(S(=O)(=O)N(C)C)cc32)c(C)c1,-7%,-1%,22%[46.1 µM],nt,-18%,9%
Oc1ccc2ccccc2c1CN1CCN(c2ccccc2F)CC1,-2%,11µM*,2%,23%,?,-3%
O=C(CN1C(=O)c2ccccc2C1=O)Nc1sc2c(c1C(=O)NCC1CCCO1)CCC2 (centres undefined),nt,79µM*,14%,-11%,nt,-18%
Cc1ccccc1N1C(=O)CC(Sc2nnc(-c3ccccc3)o2)C1=O (centres undefined),20%,2.8µM*,17%,9%,10%,-26%
CC1(C)CC(=O)C(C(c2ccc(Br)cc2)C2C(=O)CC(C)(C)CC2=O)C(=O)C1,-12%,18µM*,-3%[46.1 µM],-4%[46.1 µM],i,6%
Cc1oc(=O)c(NC(=O)c2ccc(Cl)cc2)cc1C(=O)c1ccccc1,nt,4µM*,23µM*,?,nt,?
Cc1ccc(S(=O)(=O)c2nnn3c2nc(N2CCC(C)CC2)c2cc(Cl)ccc23)cc1C,-29%,4%,nt,?,-24%,7%
Cc1ccc(CN(C(=O)c2ccccc2[N+](=O)[O-])C2CCS(=O)(=O)C2)o1 (centres undefined),nt,32µM*,nt,nt,nt,8%
O=[N+]([O-])c1ccccc1S(=O)(=O)N1CCN(c2nc(-c3cccs3)nc3ccccc23)CC1,-15%,nt,nt,nt,-16%,nt
CCCCOC(=O)c1ccc(NC(=O)Cc2coc3c(C)c(C)ccc23)cc1,-7%,21%,-9%[46.1 µM],-28%[46.1 µM],i,-24%
Cn1c(=O)[nH]c(=O)c2c1nc(Br)n2CCCSc1nc2ccccc2o1,nt,1%,-18%,8.2µM*,nt,22µM*
